This note sets out measurements from ChEMBL document CHEMBL3988442, “University of Dundee, Small-Polar-MMV Screening Library” (2021).

The assay deals with T1, Aspartate--tRNA(Asp/Asn) ligase (Mycobacterium tuberculosis (strain ATCC 25618 / H37Rv)) (UniProt P9WFW3).
T1 sequence (whole entry): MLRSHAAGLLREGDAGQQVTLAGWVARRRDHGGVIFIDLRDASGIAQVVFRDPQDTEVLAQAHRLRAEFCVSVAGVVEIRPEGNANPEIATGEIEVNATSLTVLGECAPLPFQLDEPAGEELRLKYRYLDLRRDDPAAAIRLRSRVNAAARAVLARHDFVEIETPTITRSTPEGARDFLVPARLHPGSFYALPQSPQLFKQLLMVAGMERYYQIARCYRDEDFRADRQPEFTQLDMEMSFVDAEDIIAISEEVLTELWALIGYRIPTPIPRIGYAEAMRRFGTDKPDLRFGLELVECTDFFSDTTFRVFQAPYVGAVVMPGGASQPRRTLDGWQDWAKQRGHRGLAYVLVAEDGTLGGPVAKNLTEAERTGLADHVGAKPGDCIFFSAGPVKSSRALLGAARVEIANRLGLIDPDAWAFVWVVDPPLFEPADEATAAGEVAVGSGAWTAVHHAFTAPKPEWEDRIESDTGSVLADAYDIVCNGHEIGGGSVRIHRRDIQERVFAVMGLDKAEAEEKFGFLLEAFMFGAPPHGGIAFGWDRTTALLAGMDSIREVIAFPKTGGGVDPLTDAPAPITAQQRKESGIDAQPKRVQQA
The assay can be described thus: Assay for Asp RNA synthetase-1 from Mycobacterium tuberculosis. Type of assay: functional. The conditions noted are these: 30 µM. Details: scale not given: in the data most compounds retested in dose-response had high values.
With `CNC(=O)CCCNCc1c(C(C)C)nn(C)c1N(C)C`, the Percent Effect was 1.04%. As to `Cn1cc(C2CCCN2C(=O)CCCOCc2ccccc2)cn1` (centres undefined), the Percent Effect is -6.77%.

For the molecule `COC(=O)C(c1cc(F)ccc1F)N(C)C(=O)c1csnn1` (centres undefined), the Percent Effect was found to be 3.92%. For `Cc1ccc(N2CCC3(CCN(C(N)=O)CC3)CC2)nn1`, the Percent Effect stood at 2.03%. The same measure for `COc1c(CNCc2ccc(C(=O)NC3CC3)cc2)c(C)nn1C`: -3.68%; for `O=C(NCCOc1ccc2c(c1)CCC2)N1CCS(=O)(=O)CC1`: -1.48%; for `COCCN1C[C@H]2[C@@H](C1)N(Cc1ccc(C)o1)CC[C@H]2OC`: -3.26%. Then `CNc1cc2c(nn1)CCN(C(=O)c1ccoc1)C2`, with 0.663%. Then `COc1cccc(-n2nnc(C(=O)N3CCNC(=O)C3)c2C)c1`, with -6.06%; and `O=C(COc1cccc(Br)c1)N1CCOCC1c1ncon1` (centres undefined), with -0.929%; and `C[S+]([O-])c1nncn1CC(=O)c1ccc2c(c1)CCO2` (centres undefined), with 3.29%.

For `Cc1ccc(CN2CCn3c(C(=O)N(C)C)cnc3C2)s1`, the Percent Effect came out at 5.69%. The same measure for `O=C(CN1CCCCC1C1OCCO1)Nc1ccc(F)c(F)c1` (centres undefined): 3.65%; for `Cc1nc(CN2C[C@@H]3CN(C(=O)c4cnccn4)C[C@@H]3C2)cs1`: -0.661%. The same measure for `COc1ccc(CN(C)C(=O)CCC(=O)c2cccs2)c(OC)c1OC`: 1%; for `Cn1cnc2c1C(COCc1ccccc1)N(Cc1ccncc1)CC2` (centres undefined): 2.91%; for `CCCn1nc(C2CCNCC2)n(Cc2ccccc2)c1=O`: -5.32%. The same measure for `Cc1nc(C)n(CC2CCCN2Cc2cn3c(C)cccc3n2)n1` (centres undefined): -5.04%; for `Cc1ccc(CN2CCCn3c(nc(CN4CCCC4)cc3=O)C2)s1`: 4.32%; for `CC(C)OCCN(Cc1cccc(O)c1)C1CCC(O)CC1` (centres undefined): 3.29%.

On to `Fc1cnc(N2CCn3cc(CNc4ccccn4)nc3C2)nc1`, for which the Percent Effect is 1.02%. Then `CC(Nc1cccc(CN2CCOC2=O)c1)C(=O)NC(N)=O` (centres undefined), with -3.68%; and `COc1ccc(C(CNC(=O)Nc2cn[nH]c2)N2CCOCC2)cc1` (centres undefined), with 1.21%. The same measure for `Cc1nnc(NC(=O)NCc2cc(F)cc(F)c2)s1`: 4.55%; for `CC(C)c1ncncc1C(=O)N1CCN(Cc2cscn2)CC1`: -2.56%.

With `Cc1cccnc1C(=O)N1CCCC(c2[nH]ncc2S(C)(=O)=O)C1` (centres undefined), the Percent Effect stood at 3.25%. The same measure for `Cc1n[nH]c(=O)c2c(NC(=O)CN3CCOC(C)C3)oc(C)c12` (centres undefined): -3.61%; for `Cc1ccc(-c2nc(CN3CCCC3Cn3cc(C)cn3)no2)cc1` (centres undefined): 1.48%.

With `Cc1ccc(C(CNCC2CC2)N2CCOCC2)s1` (centres undefined), the Percent Effect came to 3.84%. The same measure for `CC1(C)Cc2ccccc2-c2nc(NCCO)[nH]c(=O)c21`: 3.08%. The same measure for `CC(=O)N1CCCC1c1ccc(C(=O)N2CCOCC2)s1` (centres undefined): 2.33%; for `O=C(c1cc2cc(F)ccc2[nH]1)N1CCC(Nc2cccnn2)CC1`: -0.116%; for `CO[C@H]1CCN(c2ncccn2)[C@H]1Cc1ccccc1`: 1.75%. The same measure for `Cc1c(C(=O)NCC(C)C)nnn1-c1cccc2c1CCN(C)C2`: 0.928%; for `Cc1ccc(C(=O)N2CCSCC2)cc1NC(=O)Cn1cncn1`: -1%; for `CCc1nccn1C1CCCN(C(=O)Cc2n[nH]c3ccccc23)C1` (centres undefined): 0.83%.

`Cc1cnc(N)c(C(=O)C2CCN(C(=O)c3ccccc3F)CC2)c1`: the Percent Effect is -1.9%.

Take `CN1CCN(C(=O)[C@@H]2CCO[C@@H]3CCN(c4ncccn4)C[C@@H]32)CC1`: the Percent Effect came out at 5.45%. Take `Cc1cnc(N2C[C@H]3C[C@H](C(=O)N(C)C)[C@@H](C2)O3)nc1`: the Percent Effect stood at 2.79%.
